Over roughly 18,000 sequences, “TetR repression strength (sort-seq, GFP reporter)” has its median near 0.23; the highest 2% begin near 0.68. The entries come from a sample that favours the highest values as a whole.

Chain of TetR (class B, Tn10) (P04483 whole entry): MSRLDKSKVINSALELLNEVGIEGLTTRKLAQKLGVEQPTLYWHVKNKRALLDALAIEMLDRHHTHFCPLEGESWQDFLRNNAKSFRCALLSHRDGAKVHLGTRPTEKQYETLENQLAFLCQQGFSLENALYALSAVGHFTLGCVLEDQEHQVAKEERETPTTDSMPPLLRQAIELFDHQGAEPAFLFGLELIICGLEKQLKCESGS

The test concerns the target TetR (class B, Tn10) (UniProt P04483). Nature of the test: TetR repression strength (sort-seq, GFP reporter) (relative to tetO2 = 1); higher = stronger repression. The settings on record: E. coli. Summed up:
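E. coli SIG10-MAX carried a low-copy plasmid library with eight randomized operator positions between a constitutive promoter and sfGFP, with TetR constitutively expressed. Cells grew 5 h at 37 °C in LB with 50 µg/mL chloramphenicol, then 10^6 cells were FACS-sorted into 13 fluorescence bins, each Illumina-sequenced. Repression strength is the top bin index plus one minus the read-weighted mean bin, divided by the wild-type operator value. Three independent transformations; variants with ≥30 reads in all replicates and CV ≤0.5 were averaged.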
TCCCGGCGAGTAGAGGAGA: the TetR repression strength came out at 0.248. Sequence TCCCCTCGAGTGATTGAGA displayed a TetR repression strength of 0.244. On to TCCCGTCGAGTGAAAGAGA, for which the TetR repression strength stood at 0.69.

Sequence TCCCCGCGAGTAGGAGAGA gave a TetR repression strength of 0.405.

As to TCCCAACGAGTTGTGGAGA, the TetR repression strength was 0.189. To TCCCAACAAGTGTTCGAGA belongs 0.0254. Regarding TCCCGCGAAGTTGCTGAGA, the TetR repression strength was determined as 1.1. In the case of TCCCCATGAGTAATTGAGA it was 0.334. To TCCCTGTCAGTTATAGAGA belongs 0.649; to TCCCAATGAGTGATAGAGA, 0.685.

TCCCGAGCAGTTAGAGAGA showed a TetR repression strength of 0.202. TCCCAGGCAGTGCAGGAGA displayed a TetR repression strength of 0.143. Sequence TCCCTTTTAGTGCCTGAGA showed a TetR repression strength of 0.325. In the case of TCCCACATAGTGGTAGAGA it was 0.199; in that of TCCCGCCAAGTCCCGGAGA, 1.1. In the case of TCCCCCAGAGTTAACGAGA it was 0.207; in that of TCCCACGGAGTCGGCGAGA, 0.148. To TCCCGGAGAGTTGAGGAGA belongs 0.193; to TCCCACGGAGTCTGGGAGA, 0.0855. TCCCTTTTAGTGGTGGAGA showed a TetR repression strength of 0.212. To TCCCCGCAAGTACACGAGA belongs 0.292; to TCCCGCCTAGTAGGCGAGA, 0.391; to TCCCCTGAAGTGGCAGAGA, 0.204. To TCCCGGTTAGTGTAGGAGA belongs 0.172; to TCCCGGTTAGTGCAAGAGA, 0.415. To TCCCTATCAGTGGGGGAGA belongs 0.378; to TCCCAGTGAGTCGTGGAGA, 0.25.

TCCCCAGGAGTCGGCGAGA: the TetR repression strength worked out at 0.237. Sequence TCCCCGTAAGTGAGAGAGA returned a TetR repression strength of 0.149. To TCCCTGTGAGTCGCGGAGA belongs 0.327; to TCCCAAGGAGTGATAGAGA, 0.977. To TCCCCGTAAGTTCCTGAGA belongs 0.231; to TCCCCCCTAGTACGTGAGA, 0.814. In the case of TCCCTGAGAGTCGATGAGA it was 0.237; in that of TCCCTGTTAGTGGGGGAGA, 0.737; in that of TCCCCTAGAGTGCAAGAGA, 0.552.

Regarding TCCCAGTCAGTCGGGGAGA, the TetR repression strength turned out to be 0.776. Take TCCCTGGTAGTGGAGGAGA: the TetR repression strength stood at 0.101. In the case of TCCCCGTCAGTGCGAGAGA it was 0.69. In the case of TCCCAGCAAGTGGGTGAGA it was 0.699. Sequence TCCCCGTCAGTGATAGAGA showed a TetR repression strength of 0.35. To TCCCAGCAAGTGTGTGAGA belongs 0.1; to TCCCCGGGAGTATCAGAGA, 0.332. In the case of TCCCGGTCAGTGCTAGAGA it was 0.638; in that of TCCCTTCAAGTGTCAGAGA, 0.303; in that of TCCCTGATAGTGATCGAGA, 0.362. In the case of TCCCAGTTAGTAATTGAGA it was 0.0467; in that of TCCCACTAAGTGATAGAGA, 0.427. With TCCCCAGTAGTCGCTGAGA, the TetR repression strength came to 0.311. In the case of TCCCCTTGAGTGTAAGAGA it was 0.558; in that of TCCCTCTGAGTCGAAGAGA, 0.0537; in that of TCCCCAGCAGTTTCCGAGA, 0.275. The sequence TCCCGTGGAGTAGCAGAGA gave a TetR repression strength of 0.169. In the case of TCCCTCTCAGTGACAGAGA it was 0.607; in that of TCCCTATGAGTGCTTGAGA, 0.335; in that of TCCCTGACAGTTGGCGAGA, 0.301.

TCCCGTGAAGTCGCTGAGA showed a TetR repression strength of 0.168. To TCCCCCCGAGTCGACGAGA belongs 0.239. Consider TCCCAGTGAGTCGCAGAGA, for which the TetR repression strength was found to be 0.0941. Consider TCCCTCACAGTGGTAGAGA, for which the TetR repression strength turned out to be 0.157.

TCCCTTACAGTAGCGGAGA came in with a TetR repression strength of 0.0543.

The sequence TCCCGTTCAGTGATCGAGA gave a TetR repression strength of 0.724.

In turn, TCCCTAAGAGTCCTCGAGA yielded a TetR repression strength of 0.353.

Sequence TCCCGAGTAGTTAAGGAGA came in with a TetR repression strength of 0.21.

Take TCCCCTATAGTACAGGAGA: the TetR repression strength came out at 0.792. In the case of TCCCTTGAAGTTACCGAGA it was 0.844. In the case of TCCCTACTAGTACGGGAGA it was 0.394; in that of TCCCGTCGAGTTTGTGAGA, 0.772. In turn, TCCCTAGTAGTTGCGGAGA came in with a TetR repression strength of 0.322. To TCCCGCCGAGTAGTCGAGA belongs 0.18; to TCCCCAGGAGTGGCTGAGA, 0.0764. Turning to TCCCACTCAGTGATAGAGA, the TetR repression strength stood at 0.701. To TCCCTTGCAGTGATAGAGA belongs 0.657. To TCCCGAGCAGTGACAGAGA belongs 0.736.

The sequence TCCCTCTTAGTAAAAGAGA yielded a TetR repression strength of 0.342.

In turn, TCCCCGTTAGTTAAGGAGA had a TetR repression strength of 0.149. To TCCCGTGCAGTCATTGAGA belongs 0.276; to TCCCCGCAAGTTGATGAGA, 0.85. To TCCCGACGAGTACATGAGA belongs 0.629; to TCCCAGCGAGTGACCGAGA, 0.694. In the case of TCCCTGGTAGTGAGAGAGA it was 0.326.

With TCCCCGGGAGTTATGGAGA, the TetR repression strength was determined as 0.274. In the case of TCCCGTACAGTCGGGGAGA it was 0.698; in that of TCCCTCCGAGTAGGCGAGA, 0.745; in that of TCCCGTGCAGTGATAGAGA, 0.647.

Sequence TCCCTTTCAGTTTCGGAGA showed a TetR repression strength of 0.422.

As for TCCCGCGGAGTGGTGGAGA, the TetR repression strength amounted to 0.155.

In the case of TCCCCGTCAGTGTGCGAGA, the TetR repression strength was determined as 0.333. In the case of TCCCAGCCAGTCGGGGAGA it was 0.184. In the case of TCCCCCGTAGTAGGAGAGA it was 0.197; in that of TCCCTTTAAGTGCTGGAGA, 0.3; in that of TCCCTATCAGTACCAGAGA, 0.514. In the case of TCCCGTAAAGTTCAAGAGA it was 0.415; in that of TCCCTGTGAGTGCCGGAGA, 0.164; in that of TCCCAGGCAGTGGGGGAGA, 0.193.

In turn, TCCCGGAGAGTATAAGAGA returned a TetR repression strength of 0.289.

Sequence TCCCTTGGAGTCATGGAGA registered a TetR repression strength of 0.307. In the case of TCCCTATCAGTGGGCGAGA it was 0.541. TCCCGGGCAGTATTCGAGA came in with a TetR repression strength of 0.136. In the case of TCCCATGGAGTTTGGGAGA it was 0.201; in that of TCCCTAGAAGTCCTAGAGA, 0.0793.

For TCCCGGGGAGTTACAGAGA, the TetR repression strength was found to be 0.903. Sequence TCCCGTCGAGTCCCGGAGA came in with a TetR repression strength of 0.402. To TCCCCAAGAGTCTTGGAGA belongs 0.193; to TCCCATTGAGTTCCGGAGA, 0.115.

(Values after a collection of fitness landscapes (doi:10.1038/s41467-024-54723-y).)
